High-throughput results (PubChem BioAssay)
FBA Mtb inh = inhibits M. tuberculosis FBA enzyme. P9WQA3. purified M. tuberculosis FBA, fluorescence read-out. inhibition, % at 1 µM. 360,000 compounds, 2.3% hits
Target sequence (P9WQA3 whole entry, looked up): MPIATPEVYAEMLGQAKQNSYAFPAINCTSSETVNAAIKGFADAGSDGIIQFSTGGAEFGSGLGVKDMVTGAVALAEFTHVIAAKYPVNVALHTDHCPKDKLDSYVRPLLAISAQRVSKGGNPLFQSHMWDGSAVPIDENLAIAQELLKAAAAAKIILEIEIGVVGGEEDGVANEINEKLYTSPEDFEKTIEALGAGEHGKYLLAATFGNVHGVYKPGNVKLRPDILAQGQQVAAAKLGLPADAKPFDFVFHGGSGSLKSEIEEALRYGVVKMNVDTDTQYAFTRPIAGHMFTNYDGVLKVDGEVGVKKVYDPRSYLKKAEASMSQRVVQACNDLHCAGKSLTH
Rv3671c inh = inhibitors of M. tuberculosis serine protease Rv3671c; P9WHR9; inhibition, % at 5.96 µM; 320,000 compounds, 0.048% hits; AID 2606; in the data active means inhibition above about 38%;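 further: extracellular domain of Rv3671c used as enzyme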
UGM FP inh = Mtb UDP-galactopyranose mutase inhibition | P9WIQ1 | purified UGM, fluorescence polarization probe displacement | inhibition, % at 10 µM | 320,000 compounds, 0.06% hits | AID 504406; in the data active means inhibition above about 10%, passing the limit was not always enough
GDH-TPI counter-1 = inhibits GDH-TPI coupling enzymes, artifact for Mtb FBA screen; GDH-TPI coupled enzyme counterscreen, NADH absorbance; inhibition, % at 4.8 µM; 360,000 compounds, 1.2% hits; AID 588335; in the data active means inhibition above about 30%
Mtb FBA inh conf = Mtb FBA inhibition, confirmed. shares compounds with FBA Mtb inh. 5,600 compounds, 78% hits. purified M. tuberculosis FBA, fluorescence read-out. inhibition, % at 1 µM
GDH-TPI counter-2 = inhibits GDH-TPI coupling enzymes, flagging Mtb FBA hits | shares compounds with FBA Mtb inh | GDH-TPI coupled enzyme counterscreen, fluorescence | inhibition, % at 1 µM | 5,600 compounds, 81% hits; in the data active means inhibition above about 10%
Numbers stand for hits; 0 = inactive; - = no result given; + = active, no number. The list is not random: actives were taken first. Their share in the collection is about 3.5%. Unless noted, no stated cut-off is given here; in the data, active means inhibition above about 27%; inactive means the rest.

SMILES	FBA Mtb inh	Rv3671c inh	UGM FP inh	GDH-TPI counter-1	Mtb FBA inh conf	GDH-TPI counter-2
CCN(CC)S(=O)(=O)c1ccc(N2CCOCC2)c(NC(=O)c2nn(C(C)C)c(=O)c3ccccc23)c1	0	-	-	0	-	-
O=c1cc(-c2ccc(F)cc2)oc2ccccc12	0	0	0	0	-	-
CCN(CC)c1ccc(/C=C(\C#N)C(N)=O)cc1	0	-	-	0	-	-
NS(=O)(=O)c1cccc(NC(=O)CSc2nc3nc(-c4cccs4)cc(C(F)(F)F)c3c(=O)[nH]2)c1	33	0	0	0	173	119
COc1ccc(CNC(=O)C2CCCN2C(=O)Nc2cccc(Cl)c2)cc1 (stereo unspecified)	0	-	-	0	-	-
CN(C(=O)CSCC(=O)Nc1ccc(Cl)cc1)C1CCCCC1	0	0	0	0	-	-
CC(=O)Nc1cccc(NS(=O)(=O)c2ccc3c(c2)CCC(=O)N3)c1	0	-	-	0	-	-
COC1(OC)N=C(N)C2(C#N)C(c3ccccc3)NC(C)=CC12C#N (stereo unspecified)	62	0	0	0	+	+
CCC(=O)Nc1ccc2c(c1)C(=O)N(C)C2=O	27.0	0	0	0	0	0
O=C(N/N=C/c1ccc([N+](=O)[O-])o1)c1ccc(NS(=O)(=O)c2cccs2)cc1	0	0	0	0	-	-
Cc1cc(=O)oc2cc(NC(=O)C(C)Oc3ccc(F)cc3)ccc12 (stereo unspecified)	33	0	0	0	177	144
Cc1ccc2nc(NCCC(=O)O)nc(-c3ccccc3)c2c1	36	0	0	0	48	48
CCOC(=O)/C=C/COc1ccccc1[N+](=O)[O-]	0	0	0	0	-	-
Cc1ccc(-c2noc(CNC(=O)COc3ccccc3C)n2)cc1	0	0	0	0	-	-
O=C(CCN1C(=O)/C(=C\c2ccccc2)SC1=S)Nc1ccc(C(=O)O)cc1	0	0	0	0	-	-
COc1ccc(S(=O)Cc2ccc(C(=O)NCc3cccc(OC)c3)o2)cc1 (stereo unspecified)	29	0	0	0	58	42
Cc1csc2ncc(C(=O)Nc3ccccc3Cl)c(=O)n12	0	0	0	0	-	-
CCOC(=O)c1cc(-c2cccc(C(F)(F)F)c2)nc2nc(SC)[nH]c(=O)c12	0	0	0	0	-	-
Cc1cc(=O)oc2cc(OCC(=O)NCCCN3CCCC3=O)ccc12	0	0	0	0	-	-
CC(=O)c1c(C)[nH]c(C(=O)COc2ccc3ccc(=O)oc3c2)c1C	50.2	0	0	0	91.8	51.5
Cc1cc(C)n(-c2nc(NCc3cccnc3)c3c4c(sc3n2)COC(C)(C)C4)n1	63	0	0	0	81	63
COc1ccc(CNC(=O)COC(=O)c2ccc(Br)o2)cc1	0	0	0	0	-	-
Cc1ccc(S(=O)(=O)N/N=C\C=C\c2ccccc2)cc1	0	0	0	0	-	-
N#Cc1ccc(CNc2cnccn2)cc1	68.6	0	0	0	0	0
Cc1cc(OCC(=O)NCCCN2CCOCC2)c2c(C)c(C)c(=O)oc2c1	86	0	0	0	129	144
SMILES	FBA Mtb inh	Rv3671c inh	UGM FP inh	GDH-TPI counter-1	Mtb FBA inh conf	GDH-TPI counter-2
CC(=O)N1N=C(c2ccc3ccccc3c2)OC1(C)C	68	0	0	0	+	+
C=C1CCC2[C@](C)(CO[C@@H]3O[C@H](CO)[C@@H](O)[C@H](O)[C@H]3O)CCC[C@@]2(C)[C@@H]1CCC1=CCOC1=O (stereo partly specified)	0	0	0	0	-	-
CCN(CC)S(=O)(=O)c1ccc(C(O)=C(C#N)c2nc3ccccc3n2C)cc1	0	-	-	0	-	-
Cn1cc(-c2ccc3c(c2)OCO3)c2ccccc21	0	-	-	-	-	-
Fc1cccc(-n2c(-c3ccco3)nc3nc4ccccc4nc32)c1	52	0	0	0	73	49
O=C(CN1CCN(Cc2ccc3c(c2)OCO3)CC1)NCC(F)(F)F	0	0	0	0	-	-
COc1cccc(CN(C(=O)c2cccs2)C2CCS(=O)(=O)C2)c1 (stereo unspecified)	0	0	0	0	-	-
CC1Cc2c([nH]c3ccccc23)C(=O)N1 (stereo unspecified)	32	0	0	0	+	148
COc1cc(N=Cc2c(CO)cnc(C)c2O)cc(OC)c1OC	81.8	0	0	0	62.8	62.9
